PubChem BioAssay (NCATS)
Results filed as inconclusive are left out. Where a call stands in place of a potency, no number is given. A number with no mark means an inactive call. Calls of active or inactive are those of the source. The call rests on the fitted dose curve; in most records, active means well fitted cell-killing curve with a large enough effect; inconclusive means small, poorly fitted or top-dose-only effect, or effect the other way; inactive means no such curve, though single readings can be large or run the other way.

Legend:
[1] = Quantitative High-Throughput drug screen in 47 multiple myeloma cell lines against the NCATS MIPE library collection: FR4_PLB cell viability assay (AID 1918924; further: nearly all actives have a fitted effect of over 35% in size; further: potency means the concentration at half of the fitted maximal effect)
Outline: (§1)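 qHTS of the MIPE 4.0 collection: 500 myeloma cells/well, 48 h drug exposure at 37C in 5% CO2, then CellTiter-Glo for 5 min at room temperature before luminescence reading.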

[2] = Quantitative High-Throughput drug screen in 47 multiple myeloma cell lines against the NCATS MIPE library collection: Delta47_JCRB cell viability assay (AID 1918925; further: nearly all actives have a fitted effect of over 45% in size; further: potency means the concentration at half of the fitted maximal effect)
Outline: (§2)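 We plated 500 myeloma cells per well, pinned in MIPE 4.0 compounds, and incubated for 48 hours at 37C. ATP was then quantified with CellTiter-Glo, with DMSO and media-only wells defining 100% and 0%.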

[3] = Quantitative High-Throughput drug screen in 47 multiple myeloma cell lines against the NCATS MIPE library collection: EJM_DSMZ cell viability assay (AID 1918926; further: nearly all actives have a fitted effect of over 30% in size; further: potency means the concentration at half of the fitted maximal effect)
Outline: as §2

[4] = Quantitative High-Throughput drug screen in 47 multiple myeloma cell lines against the NCATS MIPE library collection: AMO1_DSMZ cell viability assay (AID 1918927; further: nearly all actives have a fitted effect of over 30% in size; further: potency means the concentration at half of the fitted maximal effect)
Outline: as §2

[5] = Quantitative High-Throughput drug screen in 47 multiple myeloma cell lines against the NCATS MIPE library collection: ARD_JJKsccE7 cell viability assay (AID 1918929; further: potency means the concentration at half of the fitted maximal effect)
Outline: as §2

[6] = Quantitative High-Throughput drug screen in 47 multiple myeloma cell lines against the NCATS MIPE library collection: KMM1_JCRB cell viability assay (AID 1918960); further: nearly all actives have a fitted effect of over 30% in size; further: potency means the concentration at half of the fitted maximal effect
Outline: (§3)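 Viability screen: myeloma cells (500/well) incubated 48 h at 37 °C, humidified 5% CO2, with pinned library compounds; CellTiter-Glo added, luminescence read; DMSO wells set 100%, medium-only wells 0%.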

[7] = Quantitative High-Throughput drug screen in 47 multiple myeloma cell lines against the NCATS MIPE library collection: ARP1_JJKsccF8 cell viability assay (AID 1918928; further: nearly all actives have a fitted effect of over 40% in size; further: potency means the concentration at half of the fitted maximal effect)
Outline: as §3

[8] = Quantitative High-Throughput drug screen in 47 multiple myeloma cell lines against the NCATS MIPE library collection: Karpas620_DSMZ cell viability assay (AID 1918959); further: nearly all actives have a fitted effect of over 30% in size; further: potency means the concentration at half of the fitted maximal effect
Outline: as §1

[9] = Quantitative High-Throughput drug screen in 47 multiple myeloma cell lines against the NCATS MIPE library collection: Karpas417_ECACC cell viability assay (AID 1918961); conditions: Karpas417 myeloma viability, CellTiter-Glo ATP luminescence, 48 h; viability (% of DMSO): at 45.8 µM (top of the series)
Outline: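 Luminescent ATP measurement with CellTiter-Glo gives viability, scaled between DMSO-only wells (100%) and media-only wells (0%). Cells, 500 per well, faced library compounds for 48 hours at 37C.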

SMILES	Potency [1]	Potency [2]	Potency [3]	Potency [4]	Potency [5]	Potency [6]	Potency [7]	Potency [8]	viability (% of DMSO) [9]	Potency [9]
CC[C@@]1([C@@H]2O[C@@H]([C@H]3O[C@@](O)(CO)[C@H](C)C[C@H]3C)C[C@H]2C)CC[C@H]([C@]2(C)CC[C@]3(C[C@H](O)[C@@H](C)[C@@H]([C@@H](C)[C@@H](OC)[C@H](C)C(=O)O)O3)O2)O1	0.812 µM (active)	0.457 µM (active)	2.04 µM (active)	0.0575 µM (active)	911 nM (active)	–	–	–	–	–
C[C@]12CCC(=O)C=C1[C@@H]1CC1[C@H]1[C@H]3[C@@H]4C[C@H]4[C@@]4(CCC(=O)O4)[C@@]3(C)CC[C@H]12 (stereo not given in full)	inactive	inactive	inactive	–	18700 nM (active)	20.9 µM (active)	–	–	–	–
CN(C)CC[C@H](c1ccc(Cl)cc1)c1ccccn1	inactive	inactive	–	–	–	–	inactive	inactive	–	–
N#Cc1c(NC(=O)c2cccc3ccccc23)sc2c1CCCC2	0.209 µM (active)	0.418 µM (active)	–	0.118 µM (active)	296 nM (active)	–	0.418 µM (active)	–	–	–
O=C(C[C@@H]1CC=CCCC(=O)O[C@H](c2ccccc2)CNC1=O)NCc1ccc(Cl)cc1	16.6 µM (active)	10.5 µM (active)	0.0012 µM (active)	–	–	inactive	–	inactive	118% (active)	–
C=CC[C@@H]1C=C(C)C[C@H](C)C[C@H](OC)[C@H]2O[C@@](O)(C(=O)C(=O)N3CCCC[C@H]3C(=O)O[C@H](C(C)=C[C@@H]3CC[C@H](O)[C@H](OC)C3)[C@@H](C)[C@@H](O)CC1=O)[C@@H](C)C[C@@H]2OC	2.64 µM (active)	1.87 µM (active)	–	2.64 µM (active)	2090 nM (active)	–	2.09 µM (active)	1.48 µM (active)	–	–
c1cc(CN2CCCNCCNCCCNCC2)ccc1CN1CCCNCCNCCCNCC1	inactive	inactive	inactive	–	inactive	inactive	–	inactive	–	–
COc1cc2ncnc(Nc3cccc(Br)c3)c2cc1OC	1.32 µM (active)	1.48 µM (active)	–	3.72 µM (active)	–	14.8 µM (active)	–	–	–	–
CC(C)(C)[N+]([O-])=Cc1ccc(S(=O)(=O)O)cc1S(=O)(=O)O	inactive	inactive	inactive	–	–	inactive	inactive	inactive	–	–
COc1cc(OC)c(NC(=O)Nc2cc(C)on2)cc1Cl	inactive	inactive	–	–	–	inactive	inactive	inactive	–	–
CC(=CC(=O)Nc1ccccc1C(=O)O)c1ccc2ccccc2c1	inactive	14.8 µM (active)	–	–	14800 nM (active)	–	–	–	–	–
O=C1NC(O)CCN1[C@@H]1O[C@H](CO)[C@H](O)[C@H]1O (stereo not given in full)	inactive	inactive	inactive	–	inactive	inactive	–	inactive	–	inactive
Cn1c(Nc2ccc(C(F)(F)F)cc2)nc2cc(Oc3ccnc(-c4ncc(C(F)(F)F)[nH]4)c3)ccc21	18.7 µM (active)	0.662 µM (active)	–	9.35 µM (active)	–	–	20.9 µM (active)	–	–	–
CCCc1nc(C(C)(C)O)c(C(=O)O)n1Cc1ccc(-c2ccccc2-c2nn[nH]n2)cc1	inactive	inactive	–	inactive	–	inactive	inactive	inactive	–	–
N#Cc1cc(NC(=O)Nc2nnc(-c3ccncc3)s2)ccc1-c1cn[nH]c1	inactive	inactive	inactive	–	inactive	inactive	–	inactive	–	inactive
O=C(O)C=Cc1ccc(Cn2ccnc2)cc1	inactive	inactive	inactive	–	–	inactive	–	inactive	–	–
CCc1c(O)cc(O)c(C(=O)c2ccc(OCCN3CCOCC3)c(OC)c2)c1CC(=O)N(CCOC)CCOC	1.18 µM (active)	1.66 µM (active)	–	–	–	0.935 µM (active)	1.48 µM (active)	–	–	–
NS(=O)(=O)OC[C@@H]1C[C@@H](n2ccc3c(N[C@H]4CCc5ccccc54)ncnc32)C[C@H]1O	9.35 µM (active)	0.526 µM (active)	–	0.296 µM (active)	–	–	–	–	–	–
OCC(O)C(O)C(O)CO (stereo not given)	inactive	inactive	inactive	–	–	–	–	inactive	–	–
C=CC1=C(C(=O)O)N2C(=O)[C@@H](NC(=O)C(=NO)c3csc(N)n3)[C@H]2SC1	inactive	inactive	inactive	–	–	inactive	inactive	inactive	–	–
CCOC(=O)N1CCN([N+]([O-])=NOc2ccc([N+](=O)[O-])cc2C#N)CC1	0.743 µM (active)	1.05 µM (active)	–	1.05 µM (active)	833 nM (active)	1.18 µM (active)	1.05 µM (active)	–	–	–
COc1cc2c(cc1O)CCC1C2CC[C@@]2(C)C1CC[C@@H]2O (stereo not given in full)	0.743 µM (active)	2.64 µM (active)	–	–	inactive	–	–	–	–	inactive
CCn1c(=O)c2c(nc(C=Cc3ccc(OC)c(OC)c3)n2C)n(CC)c1=O	inactive	inactive	–	–	–	–	inactive	inactive	–	–
